Records with an inconclusive call do not appear. Unmarked numbers belong to inactive results. Active and inactive are the calls of the source. Calls follow the shape of the dose curve; as a rule, active = well fitted curve in either direction with a large enough effect (not every such curve was filed as active); inconclusive = small, poorly fitted or top-dose-only effect, or another doubt; inactive = flat fitted curve, though single readings scatter.
% is scaled to controls: 0 for no effect and ±100 for the full control effect.

The nature of the first experiment: AP1 Signaling Pathway (AID 357). The settings on record: ME-180 (cervical carcinoma) AP-1-bla reporter, EGF-induced, beta-lactamase ratio, 5 h; at 17.2 µM (top of the series) unless noted. An outline of the steps: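 AP-1-bla ME-180 cells with beta-lactamase reporter under AP-1 response element, stimulated with EC50 EGF; compounds titrated, 5 hours at 37 degrees Celsius. CCF4 read at 460/530 nm ratio; positive and negative modulators judged by AC50.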
Take `COc1ccc2c(c1)[nH]c1c(=O)n(CCN(C)C)cnc12`: the activity change, negative = inhibition is 10.5%.

For the molecule `O=C(O)c1ccc(C2CCCCC2)cn1`, the activity change, negative = inhibition is 12.7%.

Regarding `CCOC(=O)CC1=C(C(=O)OCC)C(c2cc(OC)c(OC)cc2OC)C(C#N)=C(N)O1` (stereo not drawn), the activity change, negative = inhibition is 0.567%.

For the molecule `CC(C)(C)NCc1cc2ccccc2[nH]c1=O`, the activity change, negative = inhibition was -4.82%.

On to `O=C(O)CCCCCN1C(=O)CCC1=O`, for which the activity change, negative = inhibition was 13.2%.

Consider `O=C(Cc1ccc(Cl)cc1)Nc1cccc(-c2nnc(-c3ccco3)o2)c1`, for which the activity change, negative = inhibition was -5.69%.

For `COC(=O)CC(=O)Cc1nc(N)nc(Nc2ccc(C)c(C)c2)n1`, the activity change, negative = inhibition was 9.64%.

Consider `O=C(NCCO)c1cccc2c1C(=O)c1ccccc1-2`, for which the activity change, negative = inhibition is 9.17%.

As to `COc1ccc(C2C=C(c3ccc(Cl)cc3)Nc3nc(NC(C)=O)nn32)cc1` (stereo not drawn), the activity change, negative = inhibition is -15.6%.

As to `Cc1ccc(S(=O)(=O)NC(=O)NCc2ccc3c(c2)OCO3)cc1`, the activity change, negative = inhibition is 12.9%.

Consider `COC(=O)c1ccc(CN(C(C)=O)c2ccccc2)o1`, for which the activity change, negative = inhibition was 10.5%.

Turning to `CCC(=O)Nc1ccc(-c2nnc(-c3ccccc3)o2)cc1`, the activity change, negative = inhibition was 0.816%.

Consider `O=C(NCCOCCOCCNC(=O)c1cccnc1)c1cccnc1`, for which the activity change, negative = inhibition is -1.69%.

In the case of `COc1cc(OC)cc(C(=O)N2CCC(N3CCN(c4ccccc4)CC3)CC2)c1`, the activity change, negative = inhibition is 5.25%.

As to `COc1cccc(C(=O)N2CCN(S(=O)(=O)Cc3ccccc3)CC2)c1OC`, the activity change, negative = inhibition was 8.1%.

As to `Cc1nc2c(o1)CCc1ccccc1C2N1CCN(C)CC1` (stereo not drawn), the activity change, negative = inhibition was 22.5%.

As to `Cc1cc(COc2ccccc2OCCN2CCN(C)CC2)no1`, the activity change, negative = inhibition was 21.4%.

Turning to `Cc1c(/C(O)=C2/C(=O)C(=O)N(CCN3CCOCC3)C2c2cccnc2)cnn1-c1ccccc1` (stereo not drawn), the activity change, negative = inhibition was -11.6%.

`COC(=O)Cn1cc(C(=O)OC)cc(Br)c1=O`: the activity change, negative = inhibition was 8.29%.

For the molecule `COc1ccc(CCn2c(C)ccc2C)cc1OC`, the activity change, negative = inhibition was -3.97%.

In the case of `Cc1cc(C(=O)O)c(CSc2ncn[nH]2)o1`, the activity change, negative = inhibition was 12.5%.

Turning to `Cc1cc(C)nc(N(C#N)S(=O)(=O)c2ccccc2Cl)n1`, the activity change, negative = inhibition is 0.835%.

Take `S=C(N=Nc1ccccc1)NNc1ccccc1`: the activity change, negative = inhibition is 7.8%.

For the molecule `OCCOCCNc1ncnc2c1cnn2-c1ccc(Cl)cc1`, the activity change, negative = inhibition was 9.08%.

Consider `CC(=O)C1=C(O)C(=O)N(c2cccc(C(=O)O)c2)C1c1ccccc1F` (stereo not drawn), for which the activity change, negative = inhibition was -4.91%.

On to `Cn1ncc(N=Cc2ccccc2O)c1C(=O)N1CCOCC1`, for which the activity change, negative = inhibition was 2.72%.

With `CSC1=C(C#N)C(C)CC(=O)N1` (stereo not drawn), the activity change, negative = inhibition was 3.08%.

In the case of `Cc1ccc(C2CC(c3cccs3)n3nc(N)nc3N2)cc1` (stereo not drawn), the activity change, negative = inhibition was 2.57%.

Take `Cc1cc(C)n(C(=O)CSc2nc3ccccc3o2)n1`: the activity change, negative = inhibition was 13.4%.

On to `Cc1cc(C)n(-c2ncnc3sc(C)c(C)c23)n1`, for which the activity change, negative = inhibition was -15.7%.

As to `CN(C)c1nc2n(c(=S)n1)CCS2`, the activity change, negative = inhibition was 11.5%.

For the molecule `CCc1nc(N2CCN(C(=O)c3ccccc3)CC2)c(C#N)c2c1COC(C)(C)C2`, the activity change, negative = inhibition was -17.6%.

As for `Cc1cc(=O)[nH]c(COc2ccccc2)n1`, the activity change, negative = inhibition is 3.59%.

On to `O=C(CN1C(=O)c2ccccc2S1(=O)=O)NCCSCc1ccco1`, for which the activity change, negative = inhibition was -8.94%.

With `CC(=O)N=C(N)Sc1nc2ccccc2[nH]1`, the activity change, negative = inhibition was 12.8%.

As for `N#CCCSCc1ccc(OCC(=O)O)cc1`, the activity change, negative = inhibition was 2.01%.

Turning to `c1ccc(OCc2nn3c(-c4cccnc4)nnc3s2)cc1`, the activity change, negative = inhibition is -6.61%.

`CCOC(=O)c1ccc(N2CC(O)=C(c3nc4ccccc4c(=O)[nH]3)C2=N)cc1`: the activity change, negative = inhibition was -27.9%.

Regarding `Cc1cc(C)c2c(N)c(C(=O)c3ccccc3)oc2n1`, the activity change, negative = inhibition was 1.21%.

The next experiment in a line: NFAT Signaling Pathway (AID 444).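 Also: carbachol stimulus at about its EC50 of 1 µM final.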 The settings on record: Jurkat NFAT-bla M1, carbachol, beta-lactamase ratio, 5 h; at 17.2 µM (top of the series) unless noted. An outline of the steps: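 Read-out: CCF4 FRET ratio (460 nm/530 nm) after 1 h RT dye loading, used for %activity and AC50 from titration series. Cells: Jurkat NFAT-β-lactamase/M1 line, treated with compound plus 1 uM carbachol for 5 h, 37 °C.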
As for `COc1ccc2c(c1)[nH]c1c(=O)n(CCN(C)C)cnc12`, the activity change, negative = inhibition was 15.2%.

For `O=C(O)c1ccc(C2CCCCC2)cn1`, the activity change, negative = inhibition is -13.3%.

Regarding `CCOC(=O)CC1=C(C(=O)OCC)C(c2cc(OC)c(OC)cc2OC)C(C#N)=C(N)O1` (stereo not drawn), the activity change, negative = inhibition was -1.8%.

As for `CC(C)(C)NCc1cc2ccccc2[nH]c1=O`, the activity change, negative = inhibition is -24.2%.

Take `O=C(O)CCCCCN1C(=O)CCC1=O`: the activity change, negative = inhibition is 23.1%.

As to `O=C(Cc1ccc(Cl)cc1)Nc1cccc(-c2nnc(-c3ccco3)o2)c1`, the activity change, negative = inhibition was 11.3%.

Turning to `COC(=O)CC(=O)Cc1nc(N)nc(Nc2ccc(C)c(C)c2)n1`, the activity change, negative = inhibition is -5.97%.

For `O=C(NCCO)c1cccc2c1C(=O)c1ccccc1-2`, the activity change, negative = inhibition is 2.44%.

Consider `COc1ccc(C2C=C(c3ccc(Cl)cc3)Nc3nc(NC(C)=O)nn32)cc1` (stereo not drawn), for which the activity change, negative = inhibition is -13.4%.

Take `Cc1ccc(S(=O)(=O)NC(=O)NCc2ccc3c(c2)OCO3)cc1`: the activity change, negative = inhibition is -5.13%.

On to `COC(=O)c1ccc(CN(C(C)=O)c2ccccc2)o1`, for which the activity change, negative = inhibition was -7.2%.

In the case of `CCC(=O)Nc1ccc(-c2nnc(-c3ccccc3)o2)cc1`, the activity change, negative = inhibition was 4.89%.

Take `O=C(NCCOCCOCCNC(=O)c1cccnc1)c1cccnc1`: the activity change, negative = inhibition is -1.99%.

As to `COc1cc(OC)cc(C(=O)N2CCC(N3CCN(c4ccccc4)CC3)CC2)c1`, the activity change, negative = inhibition was -4.18%.

With `COc1cccc(C(=O)N2CCN(S(=O)(=O)Cc3ccccc3)CC2)c1OC`, the activity change, negative = inhibition is 18.1%.

On to `Cc1nc2c(o1)CCc1ccccc1C2N1CCN(C)CC1` (stereo not drawn), for which the activity change, negative = inhibition is -82.4% (active).

As to `Cc1cc(COc2ccccc2OCCN2CCN(C)CC2)no1`, the activity change, negative = inhibition was -13.9%.

Turning to `Cc1c(/C(O)=C2/C(=O)C(=O)N(CCN3CCOCC3)C2c2cccnc2)cnn1-c1ccccc1` (stereo not drawn), the activity change, negative = inhibition was -1.03%.

Turning to `COC(=O)Cn1cc(C(=O)OC)cc(Br)c1=O`, the activity change, negative = inhibition was 0.926%.

`COc1ccc(CCn2c(C)ccc2C)cc1OC`: the activity change, negative = inhibition is -16.3%.

With `Cc1cc(C(=O)O)c(CSc2ncn[nH]2)o1`, the activity change, negative = inhibition was 19.7%.

Regarding `Cc1cc(C)nc(N(C#N)S(=O)(=O)c2ccccc2Cl)n1`, the activity change, negative = inhibition is -12.4%.

Consider `S=C(N=Nc1ccccc1)NNc1ccccc1`, for which the activity change, negative = inhibition is 14%.

For `OCCOCCNc1ncnc2c1cnn2-c1ccc(Cl)cc1`, the activity change, negative = inhibition is 0.366%.

Take `CC(=O)C1=C(O)C(=O)N(c2cccc(C(=O)O)c2)C1c1ccccc1F` (stereo not drawn): the activity change, negative = inhibition is 3.23%.

For the molecule `Cn1ncc(N=Cc2ccccc2O)c1C(=O)N1CCOCC1`, the activity change, negative = inhibition is -6.4%.

Regarding `CSC1=C(C#N)C(C)CC(=O)N1` (stereo not drawn), the activity change, negative = inhibition was -0.632%.

Turning to `Cc1ccc(C2CC(c3cccs3)n3nc(N)nc3N2)cc1` (stereo not drawn), the activity change, negative = inhibition is 6.31%.

With `Cc1cc(C)n(C(=O)CSc2nc3ccccc3o2)n1`, the activity change, negative = inhibition was -4.76%.

Take `Cc1cc(C)n(-c2ncnc3sc(C)c(C)c23)n1`: the activity change, negative = inhibition was -7.26%.

Take `CN(C)c1nc2n(c(=S)n1)CCS2`: the activity change, negative = inhibition is 3.88%.

`CCc1nc(N2CCN(C(=O)c3ccccc3)CC2)c(C#N)c2c1COC(C)(C)C2`: the activity change, negative = inhibition was 21.3%.

In the case of `Cc1cc(=O)[nH]c(COc2ccccc2)n1`, the activity change, negative = inhibition was -7.86%.

Consider `O=C(CN1C(=O)c2ccccc2S1(=O)=O)NCCSCc1ccco1`, for which the activity change, negative = inhibition is 8.79%.

Take `CC(=O)N=C(N)Sc1nc2ccccc2[nH]1`: the activity change, negative = inhibition is -12.3%.

For the molecule `N#CCCSCc1ccc(OCC(=O)O)cc1`, the activity change, negative = inhibition was -0.583%.

In the case of `c1ccc(OCc2nn3c(-c4cccnc4)nnc3s2)cc1`, the activity change, negative = inhibition is 2.29%.

With `CCOC(=O)c1ccc(N2CC(O)=C(c3nc4ccccc4c(=O)[nH]3)C2=N)cc1`, the activity change, negative = inhibition is -8.54%.

For `Cc1cc(C)c2c(N)c(C(=O)c3ccccc3)oc2n1`, the activity change, negative = inhibition is 3.96%.

(Values after PubChem BioAssay (NCATS).)
